Assay [1] is described as follows: Human pregnane X receptor (PXR) small molecule agonists, qHTS cell viability counter screen (AID 1346977). Also: nearly all actives have a fitted effect of over 50% in size. In a few lines: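 PXR-Luc HepG2 cells (2,000/well, 5% charcoal-stripped FBS) preincubated 5 hr, then exposed to compounds 24 hr at 37 C. Viability read in the same wells by CellTiter-Fluor fluorescence, reagent added at 23 hr, 1 hr incubation.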
Assay [2] can be described thus: Caspase-3/7 induction in HepG2 cells by small molecules, qHTS assay (AID 1346978). Also: nearly all actives have a fitted effect of over 15% in size. In outline:
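Caspase-3/7 induction was measured by Caspase-Glo 3/7 luminescence (30 min, room temperature) after a 17 hr compound exposure of wild-type HepG2 cells seeded at 2,000 per well and pre-incubated 5 hr.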

The nature of assay [3]: Caspase-3/7 induction in CHO-K1 cells by small molecules, qHTS cell viability counter screen (AID 1346979). Also: nearly all actives have a fitted effect of over 35% in size. In a few lines:
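Wild-type CHO-K1 cells (1,500/well) treated with compound after 5 h plating; after 16 h at 37C, viability read as CellTiter-Fluor fluorescence following 1 h reagent incubation, in the same wells as the caspase read.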
A general note: In qHTS, concentration-response curves come from the screen itself.

Assay [4] in a line: Caspase-3/7 induction in CHO-K1 cells by small molecules, qHTS assay (AID 1346980). Also: nearly all actives have a fitted effect of over 15% in size. In a few lines: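 Luminescent Caspase-Glo 3/7 read (30min, room temperature) quantified apoptosis induction. Cells were wild-type CHO-K1, treated with compound for 17hr at 37 C and 5% CO2.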
The nature of assay [5]: Caspase-3/7 induction in HepG2 cells by small molecules, qHTS cell viability counter screen (AID 1346981). Also: series mostly up to about 92 µM; nearly all actives have a fitted effect of over 30% in size. In a few lines:
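Counter screen for cytotoxicity: HepG2 exposed 16 hr to compounds, then CellTiter-Fluor viability signal (fluorescence, 1 hr reagent incubation).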

The target of assay [6] is Nuclear receptor subfamily 1 group I member 2 (Homo sapiens) (UniProt O75469). In words: Human pregnane X receptor (PXR) small molecule agonists, qHTS assay (AID 1346982). Also: nearly all actives have a fitted effect of over 35% in size. In outline: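 Luminescence (ONE-Glo, 30 min RT) after 24 hr compound exposure of PXR-Luc HepG2 cells; cells rested 5 hr post-plating in 5% charcoal-stripped FBS medium.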
The target of assay [7] is Nuclear receptor subfamily 1 group I member 2 (Rattus norvegicus) (UniProt Q9R1A7). Put plainly: Rat pregnane X receptor (rPXR) activation by small molecules, qHTS assay (AID 1346983). Also: nearly all actives have a fitted effect of over 20% in size. To be noted: rPXR luciferase reporter cells, One-Glo luminescence, 24 h; max activation: stronger effect = higher value. In a few lines:
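Luminescent readout (One-Glo luciferase, 30 min room temperature) followed 24 hr compound treatment at 37 C of rPXR cells plated 2,000 per well and preincubated 5hr; qHTS format with compounds delivered in DMSO.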

Assay [8] addresses Nuclear receptor subfamily 1 group I member 2 (Homo sapiens) (UniProt O75469). In words: CYP3A4 induction through human pregnane X receptor (PXR) by small molecules, qHTS assay (AID 1346984). Also: nearly all actives have a fitted effect of over 40% in size. In outline:
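DPX-2 reporter cells; 24h cpd, 37C; Luciferin-IPA 3uM final x3h; One-Glo 30 min RT; lumi read.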

For assay [9] the target is unchanged. Put plainly: Human pregnane X receptor (PXR) activation by small molecules, qHTS assay (AID 1346985). Also: nearly all actives have a fitted effect of over 40% in size. In outline:
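DPX-2 cells (HepG2 co-transfected with a PXR response element and a CYP3A4-promoter luciferase construct) were seeded at 2,000 per well, rested 5 hr at 37C, then exposed to DMSO-dissolved compounds for 24 hr. Activation was read as luciferase luminescence.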

Assay [10] concerns the target Cytochrome P450 2D6 (Homo sapiens) (UniProt P10635). Put plainly: Cytochrome P450 Family 2 Subfamily D Member 6 (CYP2D6) small molecule antagonists: luciferase reporter qHTS assay (AID 1671196). Also: nearly all actives have a fitted effect of over 50% in size. Also: potency is read from the fitted curve at half-maximal effect. As to activity change, negative = inhibition: series mostly up to about 120 µM. In a few lines:
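Inhibition of CYP2D6 was gauged by loss of luminescence, since light produced tracks the luciferin generated from a proluciferin substrate. A 10 min room-temperature preincubation preceded 1 h NADPH-supported turnover.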
For orientation: A reporter such as luciferase makes a cellular process visible.

Assay [11] deals with Cytochrome P450 2C19 (Homo sapiens) (UniProt P33261). In words: Cytochrome P450 Family 2 Subfamily C Member 19 (CYP2C19) small molecule antagonists: luciferase reporter qHTS assay (AID 1671197). Also: nearly all actives have a fitted effect of over 65% in size. Also: potency is read from the fitted curve at half-maximal effect. As to activity change, negative = inhibition: series mostly up to about 120 µM. In a few lines:
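Inhibition of CYP2C19 was scored from loss of luminescence in a P450-Glo proluciferin substrate assay, NADPH-started and run 1 h at 37C, with ketoconazole as positive control.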

The target in assay [12] is Cytochrome P450 2C9 (Homo sapiens) (UniProt P11712). In words: Cytochrome P450 Family 2 Subfamily C Member 9 (CYP2C9) small molecule antagonists: luciferase reporter qHTS assay (AID 1671198). Also: series mostly up to about 120 µM; nearly all actives have a fitted effect of over 50% in size. In a few lines:
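Enzyme-substrate mix preincubated with compound 10 min at room temperature; reaction started with NADPH regeneration solution, 1 h 37C. Luminescent luciferin product read after 20 min detection reagent.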

In assay [13] the target is Voltage-gated inwardly rectifying potassium channel KCNH2 (Homo sapiens) (UniProt Q12809). In words: Human Ether-a-go-go-Related Gene (hERG) channel small molecule antagonists: fluorescence cell-based qHTS assay (AID 1671200).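 Also: hERG-expressing U2OS cells given a thallium stimulus after FluxOR II dye loading; series mostly up to about 77 µM; nearly all actives have a fitted effect of over 50% in size.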 In outline:
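hERG-U2OS cells plated overnight at 37 C, loaded with FluxOR II dye 1 h at RT in dark; after 10 min, thallium stimulus added. Fluorescence (480/540 nm) read kinetically for 2 min at 1 s intervals.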
A general note: hERG is a cardiac potassium channel; its block is linked to QT prolongation.

Assay [14] deals with Cytochrome P450 3A4 (Homo sapiens) (UniProt P08684). Put plainly: Cytochrome P450 Family 3 Subfamily A Member 4 (CYP3A4) small molecule antagonists: luciferase reporter qHTS assay (AID 1671201). In outline: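 P450-Glo CYP3A4 luminescent assay: compounds preincubated 10 min at room temperature with enzyme and proluciferin substrate, NADPH regeneration added, 1 h room-temperature reaction, stopped with luciferin detection reagent; luminescence read after 20 min. Ketoconazole positive control.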

Assay [15] concerns the target Cytochrome P450 1A2 (Homo sapiens) (UniProt P05177). Put plainly: Cytochrome P450 Family 1 Subfamily A Member 2 (CYP1A2) small molecule antagonists: luciferase reporter qHTS assay (AID 1671199). Also: nearly all actives have a fitted effect of over 50% in size. Also: potency is read from the fitted curve at half-maximal effect. As to activity change, negative = inhibition: series mostly up to about 120 µM. In a few lines: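 Signal from luciferin formed by CYP1A2 from a proluciferin substrate is read as luminescence, expressed in relative luminescence units. Compounds sit with enzyme 10 min, NADPH-driven reaction runs 1 h, all at room temperature.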

Assay [16] addresses Thyrotropin-releasing hormone receptor (Homo sapiens) (UniProt P34981). In words: qHTS assay to identify small molecule agonists of the thyrotropin-releasing hormone receptor (TRHR) signaling pathway (AID 1346891; calls by dose curve; also: series mostly up to about 58 µM). In outline: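 HEK293 cells expressing TRHR plated 18 h at 37 C/5% CO2, calcium dye-loaded 2 h at 37 C, then compound added (agonist mode); kinetic calcium fluorescence read 3 min at 1 s intervals; 15 concentrations in triplicate.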

A number with no mark means an inactive call. Inconclusive results are not listed. The source made the active and inactive calls. Unless noted, calls follow the shape of the dose curve; as a rule, active = well fitted curve in the direction sought with a large enough effect in the repeat runs; inconclusive = weak or mixed curves; inactive = no such curve, though single readings can be large; an effect the other way counts as inactive or inconclusive.
% is scaled to controls: 0 for no effect and ±100 for the full control effect.

Sequence of Cytochrome P450 2D6 (Homo sapiens) (P10635 whole entry, looked up): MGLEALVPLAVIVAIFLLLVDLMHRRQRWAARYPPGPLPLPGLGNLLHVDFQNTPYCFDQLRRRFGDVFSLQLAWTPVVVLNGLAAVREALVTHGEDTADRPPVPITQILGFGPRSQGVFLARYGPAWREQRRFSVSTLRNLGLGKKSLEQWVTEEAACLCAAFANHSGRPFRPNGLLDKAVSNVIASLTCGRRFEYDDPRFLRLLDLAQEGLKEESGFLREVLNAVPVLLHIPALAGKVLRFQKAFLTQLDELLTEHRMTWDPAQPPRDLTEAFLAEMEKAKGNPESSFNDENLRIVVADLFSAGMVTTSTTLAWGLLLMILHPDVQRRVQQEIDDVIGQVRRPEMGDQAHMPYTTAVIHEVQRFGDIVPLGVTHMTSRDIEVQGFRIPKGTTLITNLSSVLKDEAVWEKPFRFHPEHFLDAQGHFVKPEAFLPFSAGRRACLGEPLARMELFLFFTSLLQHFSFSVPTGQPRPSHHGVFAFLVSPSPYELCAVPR
Sequence of Nuclear receptor subfamily 1 group I member 2 (Rattus norvegicus) (Q9R1A7 whole entry, looked up): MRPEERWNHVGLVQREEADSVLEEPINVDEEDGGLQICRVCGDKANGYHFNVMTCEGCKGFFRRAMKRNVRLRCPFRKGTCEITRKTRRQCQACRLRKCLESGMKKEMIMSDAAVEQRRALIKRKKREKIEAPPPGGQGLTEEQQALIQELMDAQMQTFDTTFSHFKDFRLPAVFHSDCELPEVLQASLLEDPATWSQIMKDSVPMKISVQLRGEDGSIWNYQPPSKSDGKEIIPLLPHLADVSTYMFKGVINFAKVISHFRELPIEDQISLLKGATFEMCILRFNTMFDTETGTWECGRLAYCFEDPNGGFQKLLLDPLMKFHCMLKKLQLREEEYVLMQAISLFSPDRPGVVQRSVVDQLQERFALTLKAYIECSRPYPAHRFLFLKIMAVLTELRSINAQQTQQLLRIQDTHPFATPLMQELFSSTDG
Sequence of Cytochrome P450 3A4 (Homo sapiens) (P08684 whole entry, looked up): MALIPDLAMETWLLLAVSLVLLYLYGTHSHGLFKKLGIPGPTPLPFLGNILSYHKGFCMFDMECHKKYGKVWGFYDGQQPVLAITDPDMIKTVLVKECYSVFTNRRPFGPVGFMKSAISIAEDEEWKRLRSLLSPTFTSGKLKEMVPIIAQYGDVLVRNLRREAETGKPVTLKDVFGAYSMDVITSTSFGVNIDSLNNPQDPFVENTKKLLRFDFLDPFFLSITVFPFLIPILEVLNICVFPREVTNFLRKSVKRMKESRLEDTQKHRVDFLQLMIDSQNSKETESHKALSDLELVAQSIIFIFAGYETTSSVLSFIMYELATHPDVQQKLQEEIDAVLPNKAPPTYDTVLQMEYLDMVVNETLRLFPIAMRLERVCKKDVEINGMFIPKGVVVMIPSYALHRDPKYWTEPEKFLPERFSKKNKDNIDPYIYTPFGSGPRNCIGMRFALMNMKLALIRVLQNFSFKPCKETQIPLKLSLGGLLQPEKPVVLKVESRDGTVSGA
Sequence of Cytochrome P450 2C19 (Homo sapiens) (P33261 whole entry, looked up): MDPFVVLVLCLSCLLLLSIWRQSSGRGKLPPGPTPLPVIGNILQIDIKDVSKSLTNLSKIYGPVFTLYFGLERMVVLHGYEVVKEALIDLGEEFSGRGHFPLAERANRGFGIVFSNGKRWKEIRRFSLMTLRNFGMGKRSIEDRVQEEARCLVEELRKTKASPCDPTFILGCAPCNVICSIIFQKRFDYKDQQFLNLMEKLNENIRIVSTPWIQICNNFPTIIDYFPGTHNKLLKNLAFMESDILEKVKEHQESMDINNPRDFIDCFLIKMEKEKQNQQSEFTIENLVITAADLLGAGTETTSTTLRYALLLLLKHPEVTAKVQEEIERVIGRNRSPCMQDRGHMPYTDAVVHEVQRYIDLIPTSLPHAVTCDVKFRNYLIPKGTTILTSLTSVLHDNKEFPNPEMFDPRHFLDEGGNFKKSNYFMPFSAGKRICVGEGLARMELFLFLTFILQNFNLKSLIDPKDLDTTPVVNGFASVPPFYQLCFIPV
Sequence of Voltage-gated inwardly rectifying potassium channel KCNH2 (Homo sapiens) (Q12809 whole entry, looked up): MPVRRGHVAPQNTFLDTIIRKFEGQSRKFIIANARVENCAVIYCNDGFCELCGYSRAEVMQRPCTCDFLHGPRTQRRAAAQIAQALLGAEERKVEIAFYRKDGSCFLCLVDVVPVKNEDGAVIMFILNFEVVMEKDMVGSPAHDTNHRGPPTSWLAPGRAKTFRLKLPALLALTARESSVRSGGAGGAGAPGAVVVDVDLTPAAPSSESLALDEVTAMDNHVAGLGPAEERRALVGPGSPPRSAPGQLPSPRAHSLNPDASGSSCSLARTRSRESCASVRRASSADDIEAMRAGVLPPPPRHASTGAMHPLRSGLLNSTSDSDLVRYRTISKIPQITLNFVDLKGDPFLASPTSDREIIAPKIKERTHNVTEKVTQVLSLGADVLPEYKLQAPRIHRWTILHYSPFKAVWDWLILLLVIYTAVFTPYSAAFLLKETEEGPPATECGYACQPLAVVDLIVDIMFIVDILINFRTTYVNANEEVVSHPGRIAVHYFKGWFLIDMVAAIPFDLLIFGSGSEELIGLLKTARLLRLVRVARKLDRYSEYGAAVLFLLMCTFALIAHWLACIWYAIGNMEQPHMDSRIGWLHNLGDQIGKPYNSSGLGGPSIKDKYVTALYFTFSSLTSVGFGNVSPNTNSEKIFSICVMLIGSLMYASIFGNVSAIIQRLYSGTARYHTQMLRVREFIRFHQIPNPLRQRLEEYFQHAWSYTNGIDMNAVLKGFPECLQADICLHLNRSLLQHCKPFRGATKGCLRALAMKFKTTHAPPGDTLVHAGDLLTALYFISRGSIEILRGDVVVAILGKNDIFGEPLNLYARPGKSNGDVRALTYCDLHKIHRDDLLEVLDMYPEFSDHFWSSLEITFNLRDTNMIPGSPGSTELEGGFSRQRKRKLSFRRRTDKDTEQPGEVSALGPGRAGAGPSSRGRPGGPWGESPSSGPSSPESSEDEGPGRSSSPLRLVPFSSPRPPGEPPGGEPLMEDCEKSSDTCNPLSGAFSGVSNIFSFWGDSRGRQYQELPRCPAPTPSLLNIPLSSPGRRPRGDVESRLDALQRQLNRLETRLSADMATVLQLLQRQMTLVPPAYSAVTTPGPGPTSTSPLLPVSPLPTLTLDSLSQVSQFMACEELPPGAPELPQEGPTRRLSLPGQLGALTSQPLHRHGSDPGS
Sequence of Cytochrome P450 1A2 (Homo sapiens) (P05177 whole entry, looked up): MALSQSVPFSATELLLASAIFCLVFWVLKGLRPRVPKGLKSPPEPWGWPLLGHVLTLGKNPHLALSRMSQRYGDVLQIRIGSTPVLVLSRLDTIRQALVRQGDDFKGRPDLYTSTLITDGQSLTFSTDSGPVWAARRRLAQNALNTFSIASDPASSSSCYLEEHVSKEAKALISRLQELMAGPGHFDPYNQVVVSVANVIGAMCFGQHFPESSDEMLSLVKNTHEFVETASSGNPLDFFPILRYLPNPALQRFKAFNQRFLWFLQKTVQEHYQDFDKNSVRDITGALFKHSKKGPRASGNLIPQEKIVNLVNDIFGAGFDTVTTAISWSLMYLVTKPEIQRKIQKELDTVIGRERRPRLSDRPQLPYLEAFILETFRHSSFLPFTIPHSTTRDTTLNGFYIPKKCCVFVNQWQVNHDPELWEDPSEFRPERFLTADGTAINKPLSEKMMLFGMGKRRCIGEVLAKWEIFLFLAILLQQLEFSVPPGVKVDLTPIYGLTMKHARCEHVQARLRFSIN
Sequence of Cytochrome P450 2C9 (Homo sapiens) (P11712 whole entry, looked up): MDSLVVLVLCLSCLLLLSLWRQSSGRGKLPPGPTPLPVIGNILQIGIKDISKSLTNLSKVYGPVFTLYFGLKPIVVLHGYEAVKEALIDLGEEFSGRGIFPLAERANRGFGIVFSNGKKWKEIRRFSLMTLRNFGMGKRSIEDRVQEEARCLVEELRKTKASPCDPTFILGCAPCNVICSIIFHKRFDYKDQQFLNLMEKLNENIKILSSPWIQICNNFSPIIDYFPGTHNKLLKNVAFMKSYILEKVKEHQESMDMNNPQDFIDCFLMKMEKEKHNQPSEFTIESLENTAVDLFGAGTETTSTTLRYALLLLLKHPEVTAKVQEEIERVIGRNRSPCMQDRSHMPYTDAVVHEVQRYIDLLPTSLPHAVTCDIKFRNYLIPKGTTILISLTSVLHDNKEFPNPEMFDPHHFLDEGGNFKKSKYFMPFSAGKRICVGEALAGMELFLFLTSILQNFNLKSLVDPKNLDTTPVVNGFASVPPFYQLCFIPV
Sequence of Nuclear receptor subfamily 1 group I member 2 (Homo sapiens) (O75469 whole entry, looked up): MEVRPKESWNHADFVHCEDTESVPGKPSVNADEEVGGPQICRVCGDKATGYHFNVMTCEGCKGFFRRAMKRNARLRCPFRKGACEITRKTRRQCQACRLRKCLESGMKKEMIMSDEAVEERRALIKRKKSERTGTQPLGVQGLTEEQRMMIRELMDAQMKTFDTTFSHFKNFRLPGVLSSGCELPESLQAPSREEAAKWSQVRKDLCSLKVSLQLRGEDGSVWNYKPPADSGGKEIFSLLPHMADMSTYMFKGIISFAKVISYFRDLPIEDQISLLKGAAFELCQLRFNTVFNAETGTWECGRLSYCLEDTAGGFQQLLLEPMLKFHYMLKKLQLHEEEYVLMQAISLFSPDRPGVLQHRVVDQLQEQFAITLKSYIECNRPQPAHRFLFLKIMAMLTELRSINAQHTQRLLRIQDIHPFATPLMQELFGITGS
Sequence of Thyrotropin-releasing hormone receptor (Homo sapiens) (P34981 whole entry, looked up): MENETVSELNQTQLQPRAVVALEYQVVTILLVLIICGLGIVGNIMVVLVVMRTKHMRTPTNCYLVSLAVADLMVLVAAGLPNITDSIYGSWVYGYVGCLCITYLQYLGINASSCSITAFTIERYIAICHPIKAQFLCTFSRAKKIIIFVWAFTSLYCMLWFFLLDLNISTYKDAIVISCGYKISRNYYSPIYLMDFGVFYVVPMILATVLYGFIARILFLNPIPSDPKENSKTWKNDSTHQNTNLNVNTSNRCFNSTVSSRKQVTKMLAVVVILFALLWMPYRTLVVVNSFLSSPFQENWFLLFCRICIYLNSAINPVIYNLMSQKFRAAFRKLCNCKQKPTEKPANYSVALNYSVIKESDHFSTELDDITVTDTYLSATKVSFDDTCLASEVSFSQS

As to `CCCCCOC(=O)Nc1nc(=O)n([C@@H]2O[C@H](C)[C@@H](O)[C@H]2O)cc1F`, the Potency result in assay [1], in [3], in assay [6], in [8], in assay [9] and in [10] was “inactive” each time. Further, the Potency entry in assay [11], in assay [12], in assay [13] and in assay [14] was “inactive” each time. Further, the compound was classed as inactive in [2], in assay [4] and in [5]. In assay [7], the max activation was -1.91%.

For the compound `C[C@H]1O[C@@H](n2cc(F)c(=O)[nH]c2=O)[C@H](O)[C@@H]1O`, the Potency result in assay [1], in [3], in [6], in assay [8], in [9] and in assay [10] was “inactive” throughout. Moreover, the Potency entry in assay [11], in assay [12], in assay [13] and in assay [14] was “inactive” each time. Besides, the result in assay [2], in assay [4] and in assay [5] was inactive. In assay [7], the max activation is -1.26%.

As to `COc1cc(C)cc(O)c1`, the Potency result in assay [1], in [3], in [6], in assay [10], in [11] and in assay [12] was “inactive” each time. Also, the Potency result in assay [13] and in assay [14] was “inactive” in each case. In addition, the outcome in assay [2], in assay [4] and in assay [5] was inactive. For the same compound, the Potency in assay [15] was 35.6 µM (active).

For the compound `C1CCCCCCCCCCC1`, the activation in assay [16] is 1.06% [at 11.8 µM]; in assay [6] it was 7.58% [at 19 µM]. Further, the activity change, negative = cytotoxicity in [1] was 4.48% [at 19 µM]; in [3], 2.86% [at 19 µM]. For the same compound, in assay [2], the caspase activation is 0.953% [at 19 µM]. In addition, the activity change, negative = inhibition in [10] is -0.464% [at 23.6 µM]; in [11], -20.8% [at 23.6 µM]; in assay [12] it was -1.08% [at 23.6 µM]; in assay [13], -1.65% [at 15.8 µM]; in assay [14], 3.28% [at 23.6 µM]. The Potency entry in [15] is “inactive”.

In the case of `Cc1c(C)n(CCN(C)C)c2ccc(C(=O)OCCN(C)C)cc12`, the outcome in [16], in assay [2] and in assay [4] was inactive. Moreover, the Potency result in assay [6], in assay [8], in assay [10], in assay [11], in assay [12] and in assay [13] was “inactive” in each case. Further, the Potency result in assay [14] was “inactive”. The max activation in [7] is 6.74%. The Potency in assay [15] is 17.4 µM (active).

In the case of `OC[C@H]1O[C@@H]2O[C@H]3[C@H](O)[C@@H](O)[C@@H](O[C@H]4[C@H](O)[C@@H](O)[C@@H](O[C@H]5[C@H](O)[C@@H](O)[C@@H](O[C@H]6[C@H](O)[C@@H](O)[C@@H](O[C@H]7[C@H](O)[C@@H](O)[C@@H](O[C@H]8[C@H](O)[C@@H](O)[C@@H](O[C@H]9[C@H](O)[C@@H](O)[C@@H](O[C@H]1[C@H](O)[C@H]2O)O[C@@H]9CO)O[C@@H]8CO)O[C@@H]7CO)O[C@@H]6CO)O[C@@H]5CO)O[C@@H]4CO)O[C@@H]3CO`, the outcome in [16] and in assay [2] was inactive. Also, the Potency entry in assay [1], in [3], in assay [6], in [10], in [11] and in [12] was “inactive” throughout. Also, the Potency entry in [13] and in [14] was “inactive” each time.

In the case of `CCCCCCCCCCCCCCC`, the Potency entry in assay [1], in [3], in assay [6], in assay [10], in assay [11] and in assay [12] was “inactive” in each case. The Potency entry in [15], in assay [13] and in assay [14] was “inactive” each time. Besides, the compound was called inactive in assay [2], in [4] and in assay [5].

With `Cc1cc(C)c(NC(=O)CN(CC(=O)O)CC(=O)O)c(C)c1Br`, the Potency entry in assay [1], in [3], in assay [6], in assay [8], in assay [9] and in assay [10] was “inactive” throughout. The Potency result in assay [11], in assay [12], in assay [15], in assay [13] and in assay [14] was “inactive” throughout. Moreover, the compound was called inactive in assay [2], in assay [4] and in assay [5]. Moreover, the max activation in assay [7] was -1.5%.

Turning to `CC1CCN(CCCC(=O)c2ccc(F)cc2)CC1`, the Potency result in [1], in [3], in assay [6], in assay [8], in assay [9] and in assay [12] was “inactive” throughout. Moreover, the Potency result in [15] and in assay [14] was “inactive” each time. In addition, the result in [2], in assay [4] and in assay [5] was inactive. In assay [7], the max activation is -4.88%. Further, the Potency is 0.246 µM (active) in [10] and 34.7 µM (active) in [11].

Values taken from PubChem BioAssay (Tox21).
